Each structure is given as a SMILES string. Screen size: about 2,000 compounds; about 20 (1%) were called active. How the calls were made is not given here. For the sample, actives were picked, then their nearest neighbours and some compounds at random.

Chain of Cystic fibrosis transmembrane conductance regulator (Homo sapiens) (P13569 whole entry, looked up, stated change not applied): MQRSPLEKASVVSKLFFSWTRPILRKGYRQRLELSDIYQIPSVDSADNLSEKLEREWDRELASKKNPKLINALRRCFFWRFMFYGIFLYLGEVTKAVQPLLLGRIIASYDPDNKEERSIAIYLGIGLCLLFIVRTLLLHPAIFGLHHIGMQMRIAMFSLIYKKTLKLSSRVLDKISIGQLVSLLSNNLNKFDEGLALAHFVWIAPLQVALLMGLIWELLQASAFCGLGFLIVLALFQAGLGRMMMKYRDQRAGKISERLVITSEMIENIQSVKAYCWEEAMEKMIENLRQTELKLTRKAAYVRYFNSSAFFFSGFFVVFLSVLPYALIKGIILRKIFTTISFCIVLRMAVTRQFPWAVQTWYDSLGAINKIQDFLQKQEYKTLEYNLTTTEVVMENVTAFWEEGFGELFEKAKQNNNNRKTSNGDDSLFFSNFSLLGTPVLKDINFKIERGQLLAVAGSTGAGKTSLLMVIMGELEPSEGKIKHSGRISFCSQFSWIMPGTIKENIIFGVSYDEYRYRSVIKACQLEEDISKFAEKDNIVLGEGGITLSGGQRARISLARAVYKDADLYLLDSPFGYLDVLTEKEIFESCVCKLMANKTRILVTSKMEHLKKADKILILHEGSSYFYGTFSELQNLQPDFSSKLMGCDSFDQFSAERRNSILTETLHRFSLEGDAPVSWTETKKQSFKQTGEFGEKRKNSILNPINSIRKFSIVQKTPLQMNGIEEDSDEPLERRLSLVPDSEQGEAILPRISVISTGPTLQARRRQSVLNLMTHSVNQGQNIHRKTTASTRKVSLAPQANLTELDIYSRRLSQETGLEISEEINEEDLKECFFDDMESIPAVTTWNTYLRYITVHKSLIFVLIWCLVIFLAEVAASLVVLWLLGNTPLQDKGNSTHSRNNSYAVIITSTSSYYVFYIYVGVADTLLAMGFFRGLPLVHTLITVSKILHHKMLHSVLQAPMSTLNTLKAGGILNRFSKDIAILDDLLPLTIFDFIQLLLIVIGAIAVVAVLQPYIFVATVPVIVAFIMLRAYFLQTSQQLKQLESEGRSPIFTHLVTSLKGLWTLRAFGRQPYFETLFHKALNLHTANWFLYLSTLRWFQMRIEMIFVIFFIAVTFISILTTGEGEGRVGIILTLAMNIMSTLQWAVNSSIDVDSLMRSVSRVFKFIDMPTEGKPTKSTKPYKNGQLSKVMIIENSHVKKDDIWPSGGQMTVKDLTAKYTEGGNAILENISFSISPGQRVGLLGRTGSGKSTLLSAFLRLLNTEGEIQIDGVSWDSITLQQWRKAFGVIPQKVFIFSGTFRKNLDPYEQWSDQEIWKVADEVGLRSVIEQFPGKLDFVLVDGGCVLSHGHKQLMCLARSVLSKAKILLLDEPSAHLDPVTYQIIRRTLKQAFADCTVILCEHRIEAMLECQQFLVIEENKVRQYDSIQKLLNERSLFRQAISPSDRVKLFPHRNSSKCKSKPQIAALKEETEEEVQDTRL

The test concerns the target Cystic fibrosis transmembrane conductance regulator (Homo sapiens) (UniProt P13569). Put plainly: correctors of F508del-CFTR surface localization, primary screen, imaging, HeLa, high-content microscopy, immunofluorescence (AID 1224864).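 Further: HeLa cells stably expressing F508del-CFTR stained with 3G11 antibody against NBD1.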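 On plasma membrane CFTR intensity: mean immunofluorescence in a thin cell-margin band taken as plasma membrane.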 The conditions noted are these: PM immunofluorescence imaging, 24 h, at 10 µM, stronger effect = higher value, relative to vehicle wells set at 100; total CFTR intensity: measured here: total cellular F508del-CFTR signal.
With `O=C(NNC(=O)c1cccs1)c1ccco1`, the plasma membrane CFTR intensity was 93% (inactive) and the total CFTR intensity was 90%.
On to `Cc1cc(/C=N/O)c(C)n1-c1ccc(Br)cc1`, for which the plasma membrane CFTR intensity is 78% (inactive) and the total CFTR intensity was determined as 82%.
In the case of `Cc1ccc2occ(C(=O)c3ccco3)c(=O)c2c1`, the plasma membrane CFTR intensity is 86% (inactive) and the total CFTR intensity came to 90%.
Turning to `CN/C(=C/[N+](=O)[O-])NCCSCc1ccc(CN(C)C)o1`, the plasma membrane CFTR intensity was 88% (inactive) and the total CFTR intensity worked out at 83%.
For `CC[N+]1(C)CC2CCC(C)(C1)C2(C)C` (centres undefined), in that order: 72% (inactive) and 75%.
For `CCOC(=O)c1oc2cc(OCC(N)=O)ccc2c(=O)c1-c1ccc(OC)c(OC)c1`, in that order: 82% (inactive) and 82%.
With `S=C(c1ccc2c(c1)OCO2)N1CCCCC1`, the plasma membrane CFTR intensity is 83% (inactive) and the total CFTR intensity was determined as 85%.
With `COc1ccc2c3c([nH]c2c1)C1(NCC3)C(=O)Nc2ccccc21` (centres undefined), the plasma membrane CFTR intensity was 85% (inactive) and the total CFTR intensity worked out at 81%.
For the molecule `CC(=O)OCC(=O)[C@@]1(O)CC[C@H]2[C@@H]3CCC4=CC(=O)C=C[C@]4(C)[C@H]3[C@@H](O)C[C@@]21C`, the plasma membrane CFTR intensity is 89% (inactive) and the total CFTR intensity came to 94%.
With `C(=C\c1ccccc1)/CN1CCN(C(c2ccccc2)c2ccccc2)CC1`, the plasma membrane CFTR intensity is 107% (active) and the total CFTR intensity turned out to be 125%.
In the case of `CC1=CC(C)(C)N2C(=O)C3(NCCc4c3[nH]c3ccccc43)c3cc(C)cc1c32` (centres undefined), the plasma membrane CFTR intensity was 108% (active) and the total CFTR intensity was found to be 129%.
For `CCC(C(=O)Nc1ccc2c(c1)OCCO2)c1ccccc1` (centres undefined), in that order: 78% (inactive) and 76%.
On to `CC(=O)SC1CC2=CC(=O)CCC2(C)C2CCC3(C)C(CCC34CCC(=O)O4)C12` (centres undefined), for which the plasma membrane CFTR intensity was 177% (active) and the total CFTR intensity was found to be 233%.
The like results for `CC(=O)[C@H]1CC[C@H]2[C@@H]3CCC4=CC(=O)CC[C@]4(C)[C@H]3CC[C@]12C` were, in that order, 81% (inactive) and 85%.
In the case of `CN1C(=O)C(O)(CC(=O)c2ccccc2O)c2cc(Br)ccc21` (centres undefined), the plasma membrane CFTR intensity is 159% (inactive) and the total CFTR intensity is 190%.
For `COc1ccc2c(c1OC)C(=O)NC(C)=C(C(=O)OC(C)(C)C)C2O` (centres undefined), in that order: 87% (inactive) and 90%.
The like results for `CCc1cc(=O)oc2cc(C)c(CN3CCCC(C)C3)c(O)c12` (centres undefined) were, in that order, 88% (inactive) and 88%.
